About 83,000 compounds went through this panel and 20% of them were active in at least one assay; those are over-represented in the sample as a whole.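 The endpoint reported here, percent growth, reads 100 for growth as untreated, 0 for no net growth and -100 for all cells dead.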 A number with no mark means an inactive call. Active and inactive are the calls of the source.
What follows are compounds tested on SW-620 colon (assay: NCI-60 one-dose screen, 48 h (100 = growth as untreated, 0 = no growth, -100 = all killed)). Details: 10 µM unless noted.
Experimental: Growth inhibition of the SW-620 human tumor cell line is measured as a screen for anti-cancer activity. Cells are grown in 96 well plates and exposed to the test compound for 48 hours. Compounds are tested at a single concentration, which is 10^-5 M for most compounds. The reported endpoint is percent growth (GI% or GIPRCNT), where numbers from 0 - 100% represent growth inhibition, and numbers from -100% - 0 represent cell death. For example, a value of 40 represents 60% growth inhibition. A value of 0 means no net growth occurred over the course of the experiment. A value of -40 indicates 40% of cells at the beginning of the experiment died by the end of the experiment. A value of -100 means all cells are dead at the end of the experiment.
NCI-60 Human Tumor Cell Lines Screen was performed using the standard one-dose NCI protocol, which is described in more detail at https://dtp.cancer.gov/discovery_development/nci-60/default.htm.
Compounds with GIPRCNT values below 10 were considered active. Activity score was based on GIPRCNT using the following formula: […]
Score is 0 for GIPRCNT values of 100 or above, 50 for GIPRCNT values of 0, and 100 for GIPRCNT values of -100.
`O=C(Nc1ccc(-n2cc(-c3ccncc3)c(-c3ccc(Cl)c(O)c3)n2)cc1)Nc1ccc(Cl)c(C(F)(F)F)c1` was tested, and the growth was 11%.
`CCCCCCCCCCCCCCCCCC1=NCCN1CCNC(C)=O` showed a growth of 107%.
With `Cc1ccc(CC(=O)O)c(C)c1` the growth was 102%.
`C=CC1CN2CCC1CC2C(O)c1ccnc2ccc(OC)cc12` (stereo not given) showed a growth of 105%.
In the case of `COc1ccc2c(N)ncc(C#Cc3cc(C(=O)Nc4ccc(CN5CCN(C)CC5)c(C(F)(F)F)c4)cnc3C)c2c1`, the growth is reported as -57.7% (active).
`Cc1ccc(C(=O)Nc2ccc(CN3CCN(C)CC3)c(C(F)(F)F)c2)cc1C#Cc1cnc(N)c2ccc(F)cc12` was tested, and the growth was -83.6% (active).
For `CC(=O)Nc1nc(C)c(C(=O)N/N=C/N2CCCCC2)s1`, the growth was 106%.
With `C[n+]1c2ccccc2c(Nc2ccc(NS(=O)(=O)CCCCN=C(N)N)cc2)c2ccc(N)cc21` the growth was 59.1%.
`CC(Br)c1nc2ccccc2cc1C(N)=O` (stereo not given) showed a growth of 110%.
`O=C1C(Br)=CC2C1C1C3CCC3C2(Br)C12OCCO2` (stereo not given) gave a growth of 17.3%.
`NNC(=S)N1N=C(c2cc3ccccc3o2)CC1c1c[nH]c2ccccc12` (stereo not given) was tested, and the growth was 43.8%.
For `Cn1cnc2nc[nH]c2c1=S`, the growth was 99.8%.
Work on `CC(=O)Nc1ccc(CC#N)cc1Br` yielded a growth of 99.3%.
In the case of `O=P(OCCCl)(OCCCl)C(O)c1ccccc1Cl` (stereo not given), the growth is reported as 111%.
`CC(=O)Nc1nc(C)c(C(=O)N/N=C/N2CCOCC2)s1` gave a growth of 107%.
Work on `Cn1c2ccccc2c2ccccc21` yielded a growth of 106%.
With `O=C1C(=O)c2ccccc2C(O)=C1CCCc1ccc(Oc2ccccc2)cc1` the growth was 39.9%.
For `CCn1cnc(C[C@H](NC(=O)[C@@H](NC(=O)Nc2cc(C(F)(F)F)cc(C(F)(F)F)c2)C(C)(C)C)C(=O)OC)c1`, the growth was -60% [100 µM] (active).
In the case of `O=C(/C=C\c1ccccc1Cl)c1ccccc1`, the growth is reported as 82.5%.
Work on `O=S(=O)(O)c1ccc2c(c1)Sc1cc(S(=O)(=O)O)ccc1O2` yielded a growth of 104%.
`COc1cc2ncnc(Nc3ccc4c(cnn4C(=O)Nc4ccccc4)c3)c2cc1OC` showed a growth of 103%.
Work on `CCCCCCC(C)N(CC(C)(C)O)C(=O)c1ccc([N+](=O)[O-])cc1` (stereo not given) yielded a growth of 95.8%.
Compound `O=C(CCC(=O)N(CCO)CCO)N(CCO)CCO` has a growth of 106%.
Compound `CCN(CCO)CCNc1ccc(C)c2sc3cc(OC)ccc3c(=O)c12` has a growth of 38.4%.
Compound `CC1=C(C)C(=O)C(C(C)C2=C(C)C(=O)C(C)=C(C)C2=O)=C(C)C1=O` has a growth of 107%.
In the case of `Cc1nc2c(nnn2-c2ccccc2)c2nc(-c3ccccc3)oc(=O)c12`, the growth is reported as 109%.
In the case of `C/C=C(/C)C(=O)OC1C=C(CO)C(=O)C(OC(=O)C2(C)OC2C)C1C(C)C` (stereo not given), the growth is reported as -26.8% (active).
In the case of `COc1ccc(-c2nnc(SCC(=O)Nc3ccc(C(=O)/C=C/c4cc(OC)c(OC)c(OC)c4)cc3)n2-c2ccccc2)cc1OC`, the growth is reported as 12.2% [100 µM].
With `O=c1c(N=Nc2nccs2)c(-c2ccccc2)[nH]n1-c1nc(-c2ccccc2)cs1` the growth was 40.2%.
In the case of `CCCCCCCCCC(C)NC(=O)CCl` (stereo not given), the growth is reported as 103%.
In the case of `BrCCCOc1ccc(Oc2ccc(OCCCBr)cc2)cc1`, the growth is reported as 108%.
For `N=C(N)c1ccc(-c2ccc(-c3ccc(F)cc3)s2)cc1`, the growth was -87.9% (active).
`O=c1[nH]c2cc(O)ccc2n2cc3c(F)cccc3c12` showed a growth of 18.7%.
With `CCCCCCCCCCCCCCCCCC1=NCCN1CS(=O)(=O)O` the growth was 4.2% (active).
For `C/C(=C\c1ccc2ccccc2c1)[N+](=O)[O-]`, the growth was -33.8% (active).
For `CCOc1ccc(N(C)c2ccc(/C=C/C3=[N+](C)c4ccccc4C3(C)C)cc2)cc1`, the growth was -40.4% (active).
For `Cc1nc(N)sc1C(=O)NCCO`, the growth was 109%.
`CCCNC(=O)Oc1ccc(/C(=C(/C)Cc2ccc(OC)cc2)c2ccc(OCCN3CCCCC3)cc2)cc1` gave a growth of 90.4%.
In the case of `OCCN1CCN(CC/C=C2/c3ccccc3Sc3ccc(C(F)(F)F)cc32)CC1`, the growth is reported as 83.5%.
Work on `Ic1ccc(SSc2ccc(I)cc2)cc1` yielded a growth of 106%.
